Data: PubChem BioAssay
For part of these data: Results with a measured potency or affinity are listed apart. Active and inactive are the calls of the source.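 Rule for the calls, unless noted: active = thallium flux through the channel raised or lowered by more than 3 SD from vehicle-only wells, actives on both sides; inactive = the rest.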

Tests used:
[1] = blockers of cellular phospholipid synthesis – cell-based, LOPAC library, screen 4, primary screen (AID 1347384; call rule not given here); conditions: animal cells, phospholipid biosynthesis inhibition screen; at 10 µM
[2] = yeast 75Q aggregation reduction – 75Q-TubU reporter (AID 1593); conditions: Yeast 75Q polyglutamine aggregation reporter
[3] = restoration of touch response, mutant HTT neurons – whole organism, C. elegans mechanosensory neurons, N-terminal huntingtin (AID 1599); conditions: C. elegans polyQ-huntingtin mechanosensory neurons, stronger effect = higher value
[4] = blockers of cytochrome c efflux from mitochondria – biochemical, purified mitochondria (AID 1603); conditions: stronger effect = lower value;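 note: mouse liver mitochondria challenged with calcium chloride; signal normalized to the plate average as 100%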
[5] = polyglutamine aggregate formation blockers (AID 1604); conditions: polyglutamine-induced protein aggregation inhibition assay; stronger effect = higher value; tested at 2.5 µM
[6] = glutamate transport activators, MN-1 cells, MN-1 cell line (AID 1612); conditions: MN-1 motor neuron cells, stronger effect = higher value;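 note: tested at 1 µM final; 0% = mean of DMSO vehicle wells on each plate; positive means more glutamate uptake than control and negative means less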
[7] = 75Q-TubH aggregate inhibition, S. cerevisiae, yeast (AID 1616); conditions: S. cerevisiae 75Q-TubH polyglutamine aggregation suppression; stronger effect = higher value
[8] = signal quenchers or enhancers, Cy5 substrate/SSB – biochemical, NIH Clinical Collection, E. coli SSB, artefact control for HCV NS3 helicase inhibitor project (AID 743268; call rule not given here); conditions: Cy5-oligo bound E. coli SSB, fluorescence interference
[9] = system: Hepatitis C virus NS3 helicase; test: blockers of NS3h binding to DNA – biochemical, fluorescence polarization, NIH Clinical Collection, primary screen (AID 743270; call rule not given here); conditions: NS3 helicase binding to Cy5-dT15 DNA, stronger effect = higher value, concentration not given here
[10] = target: Single-stranded DNA-binding protein (Escherichia coli (strain K12)) (UniProt P0AGE0); test: SSB-ssDNA binding inhibitors – biochemical, fluorescence polarization, NIH Clinical Collection, counter-screen for HCV NS3 helicase inhibitor project (AID 743271; in the data active = inhibition above about 28%); conditions: E. coli SSB-DNA binding, stronger effect = higher value, concentration not given here
[11] = compounds distorting NS3 helicase fluorescence signal – biochemical, NIH Clinical Collection, artefact control for HCV NS3 helicase inhibitor project (AID 743272; call rule not given here;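 note: HCV NS3 helicase with a Cy5 labelled single stranded DNA probe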); conditions: fluorescence interference counterscreen, HCV NS3 helicase assay; stronger effect = lower value
F380Y = test: BK channel mutant inhibitors and activators – cell-based, U2OS BacMam, thallium flux, beta subunits, selectivity assay, profiling panel (AID 1259406); conditions: U2OS BacMam BK variants, at 30 µM;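 note: initial slope of Thallos dye fluorescence rise after thallium is added; log ratio against the mean of 0.3% DMSO vehicle wells on the same plate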
F380Y/beta1 = test: as above; conditions: U2OS BacMam BK variants, at 30 µM
F380Y/beta2Delta = test: as above; conditions: U2OS BacMam BK variants, at 30 µM
F380Y/beta4 = test: as above; conditions: U2OS BacMam BK variants, at 30 µM
[12] = target: Calcium-activated potassium channel subunit alpha-1 (Homo sapiens) + Leucine-rich repeat-containing protein 26 (Homo sapiens) (UniProt Q12791+Q2I0M4); test: as above; conditions: U2OS BacMam BK variants, F380Y/Slo1WT/gamma1, at 30 µM
R275C = test: as above; conditions: U2OS BacMam BK variants, at 30 µM
R275C/beta1 = test: as above; conditions: U2OS BacMam BK variants, at 30 µM
R275C/beta2Delta = test: as above; conditions: U2OS BacMam BK variants, at 30 µM
R275C/beta4 = test: as above; conditions: U2OS BacMam BK variants, at 30 µM

Sequence of Calcium-activated potassium channel subunit alpha-1 (Homo sapiens) + Leucine-rich repeat-containing protein 26 (Homo sapiens) (Q2I0M4 whole entry, looked up, one chain of several): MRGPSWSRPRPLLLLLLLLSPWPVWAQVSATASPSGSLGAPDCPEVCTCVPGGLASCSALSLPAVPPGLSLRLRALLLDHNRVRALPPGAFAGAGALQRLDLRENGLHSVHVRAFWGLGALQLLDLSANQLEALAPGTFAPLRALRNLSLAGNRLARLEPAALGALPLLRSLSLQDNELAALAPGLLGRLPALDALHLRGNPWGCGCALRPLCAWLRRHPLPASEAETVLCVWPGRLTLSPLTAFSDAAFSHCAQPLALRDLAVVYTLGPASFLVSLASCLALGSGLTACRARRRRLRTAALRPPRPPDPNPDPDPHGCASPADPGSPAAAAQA

SMILES	outcome [1]	score [2]	rescue above control [3]	cytochrome c release ratio [4]	inhibition of aggregation [5] [%]	glutamate uptake change [6] [%]	aggregation suppression score [7]	fluorescence ratio [8]	inhibition [9]	inhibition [10]	fluorescence ratio [11]	log fold change Tl+ flux (F380Y)	log fold change Tl+ flux (F380Y/beta1)	log fold change Tl+ flux (F380Y/beta2Delta)	log fold change Tl+ flux (F380Y/beta4)	log fold change Tl+ flux [12]	log fold change Tl+ flux (R275C)	log fold change Tl+ flux (R275C/beta1)	log fold change Tl+ flux (R275C/beta2Delta)	log fold change Tl+ flux (R275C/beta4)
O=C(CCCN1CCC(O)(c2cccc(C(F)(F)F)c2)CC1)c1ccc(F)cc1	inactive	–	–	–	–	–	–	–	–	–	–	–	–	–	–	–	–	–	–	–
CNS(=O)(=O)CCc1ccc2[nH]cc(C3CCN(C)CC3)c2c1	inactive	–	–	–	–	–	–	–	–	–	–	–	–	–	–	–	–	–	–	–
Cc1ccc(O)cc1	–	0.73	-1.33	0.32	83.3	1.82	1.04	–	–	–	–	–	–	–	–	–	–	–	–	–
O=C(O)CCc1nc(-c2ccccc2)c(-c2ccccc2)o1	inactive	–	–	–	–	–	–	1.04 (inactive)	1.19% (inactive)	2.21% (inactive)	0.94 (inactive)	0.0468 (inactive)	0.171 (active)	0.0584 (inactive)	0.0201 (inactive)	0.0291 (inactive)	-0.025 (inactive)	0.113 (active)	0.0648 (inactive)	0.0678 (inactive)
CCCC(=O)Nc1ccc(OCC(O)CNC(C)C)c(C(C)=O)c1 (configuration not stated)	–	1.34	-8.24	0.94	0	-19.3	1.28	0.9 (inactive)	-3.18% (inactive)	-5.82% (inactive)	1.03 (inactive)	-0.0134 (inactive)	0.00237 (inactive)	-0.0305 (inactive)	-0.0162 (inactive)	0.00552 (inactive)	-0.005 (inactive)	-0.0201 (inactive)	-0.0513 (inactive)	0.0245 (inactive)
CCn1cc(C(=O)O)c(=O)c2ccc(C)nc21	inactive	0.74	-12.9	0.84	54.5	-15.5	0.277	1.03 (inactive)	-0.45% (inactive)	-2.76% (inactive)	0.97 (inactive)	0.0464 (inactive)	0.00258 (inactive)	0.0152 (inactive)	0.0252 (inactive)	0.0259 (inactive)	-0.0165 (inactive)	0.0366 (inactive)	0.000751 (inactive)	0.0726 (inactive)
COc1ccc2cc([C@H](C)C(=O)O)ccc2c1	inactive	0.32	-11.2	0.95	74	6.08	0.196	–	–	–	–	0.000985 (inactive)	0.0107 (inactive)	0.00769 (inactive)	-0.000569 (inactive)	0.0442 (inactive)	-0.0405 (inactive)	-0.0361 (inactive)	-0.0194 (inactive)	-0.0294 (inactive)
COCCCOc1ccnc(CS(=O)c2nc3ccccc3[nH]2)c1C (configuration not stated)	–	–	–	–	–	–	–	0.94 (inactive)	-6.33% (inactive)	0.39% (inactive)	0.94 (inactive)	–	–	–	–	–	–	–	–	–
CC12CCC(CC1)C(C)(C)O2	–	1.26	2.25	0.96	71.8	-6.04	1.21	–	–	–	–	–	–	–	–	–	–	–	–	–
CN(C)C(=O)C(CCN1CCC(O)(c2ccc(Cl)cc2)CC1)(c1ccccc1)c1ccccc1	inactive	1.94	1.56	0.99	7.94	44.5	1.13	1.06 (inactive)	-6.82% (inactive)	-5.05% (inactive)	1.01 (inactive)	0.113 (active)	0.203 (active)	0.103 (active)	0.119 (active)	-0.0267 (inactive)	-0.645 (active)	0.0279 (inactive)	-0.504 (active)	-0.104 (inactive)
CN1CCN(C2=Nc3cc(Cl)ccc3Nc3ccccc32)CC1	inactive	1.19	–	1.52	65.4	-8.51	1.14	1.04 (inactive)	-2.27% (inactive)	-3.53% (inactive)	1.01 (inactive)	0.296 (active)	0.177 (active)	0.389 (active)	0.214 (active)	0.0716 (inactive)	0.0716 (inactive)	0.156 (active)	0.106 (active)	0.137 (active)
CC(C(=O)O)c1cccc(C(=O)c2ccccc2)c1 (configuration not stated)	inactive	1.03	17.1	1.12	74.7	-7.92	0.564	–	-1.36% (inactive)	1.05% (inactive)	0.96 (inactive)	0.0438 (inactive)	-0.011 (inactive)	0.023 (inactive)	0.0138 (inactive)	0.0363 (inactive)	-0.00546 (inactive)	-0.000822 (inactive)	-0.0306 (inactive)	0.00182 (inactive)
CC(C)OC(=O)C(C)(C)Oc1ccc(C(=O)c2ccc(Cl)cc2)cc1	inactive	-2.53	27.1	1.27	59	-24.1	0.0671	–	–	–	–	-0.0417 (inactive)	-0.0557 (inactive)	-0.0352 (inactive)	0.00294 (inactive)	-0.00437 (inactive)	-0.0206 (inactive)	-0.021 (inactive)	0.00724 (inactive)	0.00518 (inactive)
NC(=O)c1cccnc1	–	–	–	–	–	–	–	1.01 (inactive)	0.66% (inactive)	-1.97% (inactive)	1.01 (inactive)	-0.0169 (inactive)	-0.0163 (inactive)	-0.015 (inactive)	0.00589 (inactive)	0.0332 (inactive)	-0.0297 (inactive)	0.0353 (inactive)	0.0215 (inactive)	0.0149 (inactive)
O=C(CCCN1CCC(O)(c2ccc(Cl)cc2)CC1)c1ccc(F)cc1	inactive	1.43	27.6	1.55	81.4	6.85	1.09	0.91 (inactive)	-12.4% (inactive)	1.18% (inactive)	0.89 (inactive)	0.00184 (inactive)	0.0554 (inactive)	0.0376 (inactive)	0.0709 (inactive)	-0.0288 (inactive)	-0.231 (active)	0.104 (active)	-0.165 (active)	-0.0662 (inactive)
Oc1ccc(O)cc1	inactive	–	–	–	–	–	–	–	–	–	–	–	–	–	–	–	–	–	–	–
CN1C(=O)CC[C@H]1c1cccnc1	inactive	1.01	-5.98	0.78	72.2	11.3	1.36	1.01 (inactive)	5.15% (inactive)	6.83% (inactive)	0.91 (inactive)	-0.00809 (inactive)	–	0.00811 (inactive)	–	0.0267 (inactive)	-0.00497 (inactive)	-0.0358 (inactive)	-0.0502 (inactive)	–
CC(C)NCC(O)COc1cccc2[nH]ccc12 (configuration not stated)	inactive	1.28	3.36	0.95	83.3	11.9	1.28	0.9 (inactive)	-5.91% (inactive)	2.57% (inactive)	0.9 (inactive)	-0.0071 (inactive)	0.0264 (inactive)	0.0139 (inactive)	0.000781 (inactive)	0.0267 (inactive)	0.00949 (inactive)	0.00683 (inactive)	-0.0133 (inactive)	-0.00429 (inactive)
CNCCCN1c2ccccc2CCc2ccccc21	inactive	1.37	-15.4	1.05	7.32	12.7	1.18	0.96 (inactive)	-2.27% (inactive)	-2% (inactive)	1.02 (inactive)	0.121 (active)	0.022 (inactive)	0.152 (active)	0.144 (active)	0.148 (active)	0.0168 (inactive)	0.17 (active)	0.152 (active)	0.123 (inactive)
